RGS12 GoLoco inh = RGS12 GoLoco-Gai1 interaction inhibition; Gai1:RGS12 GoLoco peptide FP, rhodamine, 10 min; Potency, µM (highest dose often 61.6 µM), usual class: inhibitors; hit rate 0.44% among 230,000; AID 880; active = well fitted inhibition curve with a large enough effect, not every such curve was filed as active; inactive = no such curve, though single readings can be large or run the other way; also: nearly all actives have a fitted effect of over 30% in size
Target sequence (P63096 whole entry, looked up): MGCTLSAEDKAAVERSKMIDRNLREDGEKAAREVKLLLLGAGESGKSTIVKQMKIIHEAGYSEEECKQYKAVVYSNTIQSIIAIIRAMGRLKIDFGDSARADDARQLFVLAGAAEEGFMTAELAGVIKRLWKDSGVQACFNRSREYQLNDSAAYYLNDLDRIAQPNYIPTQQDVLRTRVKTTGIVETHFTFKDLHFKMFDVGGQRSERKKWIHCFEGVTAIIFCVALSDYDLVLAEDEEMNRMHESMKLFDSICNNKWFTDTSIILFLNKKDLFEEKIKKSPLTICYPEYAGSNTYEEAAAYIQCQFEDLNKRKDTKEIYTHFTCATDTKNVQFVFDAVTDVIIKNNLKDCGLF
Anesthetic bind = candidate novel general anesthetic via apoferritin binding. P02791. apoferritin/1-aminoanthracene competitive binding, fluorescence. Potency, µM (titrated, usually from 77.5 µM), hits mostly inhibitors. hit rate 0.074% among 350,000. AID 485281; also: nearly all actives have a fitted effect of over 20% in size
Target sequence (P02791 2-175 limits assumed): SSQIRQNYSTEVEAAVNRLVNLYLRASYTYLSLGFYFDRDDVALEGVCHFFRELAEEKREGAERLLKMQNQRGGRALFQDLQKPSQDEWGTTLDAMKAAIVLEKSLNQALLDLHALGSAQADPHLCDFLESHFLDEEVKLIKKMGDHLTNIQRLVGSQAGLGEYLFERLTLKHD
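Horse-spleen apoferritin (10 uM) in 50% saturated 1-aminoanthracene in PBS was incubated 10 min at room temperature with compound. Fluorescence (ex 380, em 535 nm) was normalized to free and bound 1-AMA, with concentration-response fitted by a four-parameter Hill equation.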
BRCA1 expr up = activators of BRCA1 expression; MCF7-BRCA1-FFLuc reporter, luminescence, 48 h; response scale: scaled: vehicle 0%, 10 µM genistein 100%; Potency, µM (series often up to 46.1 µM), actives largely listed as activators; hit rate 1.1% among 380,000; also: nearly all actives have a fitted effect of over 80% in size
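Cells: MCF7-BRCA1-FFLuc, 2000/well. Exposure: 48 h, 37 °C, 5% CO2. Read: luminescence, 15 min post-substrate. Controls: genistein 10 microM (maximal activation), DMSO (neutral).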
ERG Ets-DNA blk = ERG Ets/DNA interaction inhibition. P11308. AID 624246. hit rate 0.028% among 370,000. Potency, µM (series often up to 76.9 µM), hits mostly inhibitors. fluorescence polarization, His-ERG Ets domain / labelled DNA; active = well fitted inhibition curve with a large enough effect in the polarisation, with a control signal flat; inconclusive = small, poorly fitted or top-dose-only effect, or effect the other way, or a change in a side signal; inactive = no such curve, though single readings can be large or run the other way; the % refers to the polarisation;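 also: polarization taken with two DNA probes labelled with fluorescein and Texas red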
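His-tagged ERG Ets domain (1 uM in the protein solution; 300mM KCl, 50mM Tris-HCl, 1mM EDTA, 1mM DTT, pH 7.5) received compound, then a probe mix of 5 nM fluorescein-DNA and 100nM Texas-615-DNA. Fluorescence polarization was read for both dyes.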
Each line names hits and unclear results; the compound was inactive in the other large screens. In the library only some 1.2% were active in any assay of this set; here they are far more common. Unless noted, calls follow the shape of the dose curve; as a rule, active = well fitted curve in the direction sought with a large enough effect; inconclusive = small, poorly fitted or top-dose-only effect, or another doubt; inactive = no such curve, though single readings can be large; an effect the other way counts as inactive or inconclusive.

Cc1cc(C)cc(N=C2NC(=O)/C(=C/c3cccs3)S2)c1	RGS12 GoLoco inh 1.8µM
Cc1ccc(NC(=O)NC2CCCCC2)cc1Cl	BRCA1 expr up 5µM
CCOC(=O)c1c(C)[nH]c(C(=O)OC(C(=O)N(C)C)c2ccccc2)c1C (stereo not given)	none (no result: RGS12 GoLoco inh, Anesthetic bind, ERG Ets-DNA blk)
C=C1C=C(C(F)F)n2ncc(C(=O)Nc3ccc(N(CC)CC)cc3)c2N1	none (no result: RGS12 GoLoco inh, Anesthetic bind, ERG Ets-DNA blk)
O=C(C[n+]1c(Cl)ccc2ccccc21)c1ccc2ccccc2c1	none (no result: RGS12 GoLoco inh, Anesthetic bind, ERG Ets-DNA blk)
Cc1ccc(NC(=S)c2ccccc2)cc1	BRCA1 expr up 1.26µM
CCOc1ccc(-c2ccc(SCC(=O)NCC3CCCO3)nn2)cc1 (stereo not given)	BRCA1 expr up 4µM
O=S(=O)(Nc1c(Br)cc(Br)c2cccnc12)C1CC1	none (no result: RGS12 GoLoco inh, Anesthetic bind, ERG Ets-DNA blk)
N#C/C(=C\c1cccs1)C(=O)Nc1ccccn1	BRCA1 expr up 10µM
COCc1nc2oc3ccc(F)cc3c(=O)c2cc1C(=O)OC	BRCA1 expr up 4µM (no result: RGS12 GoLoco inh)
Cc1ccc2cc(NC(=O)Cc3ccccc3)ccc2n1	BRCA1 expr up 4.5µM
COc1ccc(Nc2nc(N)nc(COc3ccc(OC)cc3)n2)cc1	none
Cn1c(=O)c2sccc2n2c(CCC(=O)N3CCN(c4ccc(F)cc4)CC3)nnc12	none (no result: RGS12 GoLoco inh, BRCA1 expr up)
Brc1ccc[n+](CCc2ccccc2)c1	none (no result: RGS12 GoLoco inh, Anesthetic bind, ERG Ets-DNA blk)
O=C(Nc1nnc(Cc2ccccc2)s1)c1ccco1	BRCA1 expr up 13µM
Clc1ccc(OCc2nc(-c3ccncc3)no2)c(Br)c1	BRCA1 expr up 4µM
Cc1cc(Oc2ccc(Cl)cc2Cl)nc(C#N)n1	none (no result: RGS12 GoLoco inh, Anesthetic bind, ERG Ets-DNA blk)
CN(C)Cc1cc(O)c(O)c(CN(C)C)c1	none (no result: Anesthetic bind, BRCA1 expr up, ERG Ets-DNA blk)
Oc1ccc(NCc2ccc(OCc3ccccc3)cc2)cc1	Anesthetic bind inconclusive, ERG Ets-DNA blk inconclusive (no result: RGS12 GoLoco inh)
Cc1c(-c2cccc(NC(=O)Nc3ccccc3)c2)nc2ncccn12	none (no result: RGS12 GoLoco inh, BRCA1 expr up)
O=C(NCCO)c1ccc2c3n(nc2c1)-c1ccc(Cl)cc1CO3	BRCA1 expr up 3.2µM
O=C(CCc1ccccc1)NCCC1=CCCCC1	BRCA1 expr up 11µM (no result: ERG Ets-DNA blk)
COc1ccc(Cl)cc1NC(=O)c1cc2ccc3ccc(C)[nH]c3c2n1	none (no result: RGS12 GoLoco inh)
Cc1ccc(OCc2ccc([N+](=O)[O-])cc2)c([N+](=O)[O-])n1	BRCA1 expr up 5µM (no result: RGS12 GoLoco inh)
COc1ccc(Nc2nc(N)nc(CSc3nccn3C)n2)cc1	BRCA1 expr up 3.2µM
Cc1cccc(C)c1NC(=O)/C(C#N)=C/c1cccs1	none
Cc1ccc2c(Cl)cc(Cl)c(OCC(=O)OCC(=O)Nc3ccc(C#N)cc3)c2n1	RGS12 GoLoco inh 20µM
CC1CCc2c(sc(NC(=O)COC(=O)C3CCCO3)c2C#N)C1 (stereo not given)	none
N/C(=N\OC(=O)COc1ccc(Cl)cc1Br)c1cccnc1	none
CCCCOC(=O)c1ccc(Nc2ncnc3nc[nH]c23)cc1	BRCA1 expr up 10µM
Cc1ccc2c3c([nH]c2c1C)-c1nonc1CC3	BRCA1 expr up 8.91µM
CC1C(NC(=O)/C(=N/OC(C)(C)C(=O)O)c2csc(N)n2)C(=O)N1S(=O)(=O)O (stereo not given)	none (no result: BRCA1 expr up, ERG Ets-DNA blk)
Cc1cccc(C(=O)Nc2nc3ccc(S(C)(=O)=O)cc3s2)c1	BRCA1 expr up 3.2µM (no result: RGS12 GoLoco inh)
Cc1nn(-c2ccccn2)c2c1-c1nc(N)sc1CC2	none (no result: RGS12 GoLoco inh, Anesthetic bind, ERG Ets-DNA blk)
O=C1[C@H]2[C@H]3C=C[C@@H](C4[C@H]3[C@@H]3C(=O)N(CN5CCSCC5)C(=O)[C@H]43)[C@H]2C(=O)N1CN1CCSCC1 (stereo not given in full)	none (no result: Anesthetic bind, BRCA1 expr up, ERG Ets-DNA blk)
O=C(NCCc1ccccc1)/C(=N\O)c1ccccc1	BRCA1 expr up 1.3µM
CCc1nc2oc3ccccc3c(=O)c2cc1C(=O)OC	BRCA1 expr up 3.2µM (no result: RGS12 GoLoco inh)
O=C(Cc1ccc([N+](=O)[O-])cc1)c1ccc(O)cc1O	BRCA1 expr up 10µM
Clc1ccc(COc2ccccc2-c2ccnc3ncnn23)cc1	BRCA1 expr up 11.2µM
O=C1C=CC(=O)c2c(O)c(Cl)c(Cl)c(O)c21	RGS12 GoLoco inh 0.355µM (no result: BRCA1 expr up, ERG Ets-DNA blk)
Cc1ccc(OCC(=O)Nc2ccc3c(c2)OC(F)(F)O3)c([N+](=O)[O-])n1	none

Screening data deposited in PubChem by National Center for Advancing Translational Sciences (NCATS).
